This passage reports composite z-score results from PubChem BioAssay.

Molecules are shown by their SMILES.

Chain of Concanavalin-A (Canavalia ensiformis) (P02866 whole entry, looked up): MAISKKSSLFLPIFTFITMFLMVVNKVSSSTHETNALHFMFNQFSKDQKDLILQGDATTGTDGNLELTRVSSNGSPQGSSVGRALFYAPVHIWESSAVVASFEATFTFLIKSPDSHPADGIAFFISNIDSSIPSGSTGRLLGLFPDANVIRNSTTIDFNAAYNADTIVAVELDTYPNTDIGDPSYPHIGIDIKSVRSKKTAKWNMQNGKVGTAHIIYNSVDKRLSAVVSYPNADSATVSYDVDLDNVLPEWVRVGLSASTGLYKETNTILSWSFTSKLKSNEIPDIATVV

The test has as its target Concanavalin-A (Canavalia ensiformis) (UniProt P02866). Description: compounds binding concanavalin A lectin – biochemical, small-molecule microarray, Alexa647 label, 635 nm, artefact control for SMM control protein annotation, primary screen (AID 1127).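 Further: z combines 667 nm emission intensity with signal-to-noise across three replicate slides.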 The settings on record: ConA-A647 binding fluorescence, higher = more signal.
Compound `CCCC=C(CCC)[C@@H](NS(=O)(=O)c1ccc(-c2ccccc2)cc1)c1ccc(C(=O)OC)cc1` returned a composite z-score of 0.115.

For `COc1ccc([Si](C)(C)[C@@H]2[C@@H](CC(=O)N(CCO)Cc3ccccc3)O[C@]3(C(=O)N(Cc4cccc(N5CCC5=O)c4)c4ccccc43)[C@H]2C)cc1`, the composite z-score is 0.902.

The compound `CCC1=C2CN(Cc3ccccc3Br)[C@@H]([C@@H](O)Cc3ccccc3)C2C=CCC1` (stereo not given in full) returned a composite z-score of 0.646.

Consider `CO[C@H]1COC(=O)[C@H](C)COC(=O)[C@H](Cc2ccccc2)NC(=O)CC=C[C@H]1C`, for which the composite z-score is -0.994.

Regarding `Cc1ccc(S[C@]2(C(=O)NC3CC3)CC(=O)N(Cc3cc(C(F)(F)F)cc(C(F)(F)F)c3)[C@@H]2c2ccc(CO)cc2)cc1`, the composite z-score was 0.633.

Compound `CCCC[C@@H]1C[C@H]1[C@@H](NC(=O)c1cccs1)c1ccc(Cl)cc1` had a composite z-score of -0.782.

`COC(=O)C(CC#Cc1ccc2c(c1)[C@]1(C(=O)N2)[C@H](C(=O)N2CCCCCCC2)[C@H]2C(=O)O[C@H](c3ccccc3)[C@H](c3ccccc3)N2[C@@H]1c1ccc(O)cc1)C(=O)OC` had a composite z-score of 0.266.

Compound `CC(C)N1CC=CC23O[C@@H]4/C=C\CCCOC(=O)C4[C@H]2C(=O)N(CCO)[C@@H]3C1=O` (stereo not given in full) showed a composite z-score of 0.329.

`O=C1O[C@H](c2ccccc2)[C@H](c2ccccc2)N2[C@H]1[C@@H](C(=O)NC[C@H](O)c1ccccc1)[C@]1(C(=O)Nc3ccc(C#CC4=CCCCC4)cc31)[C@H]2c1ccc(OCCO)cc1` yielded a composite z-score of 1.11.

In the case of `Cc1ccc(S[C@]2(C(=O)NC(C)C)CC(=O)N(C3Cc4ccccc4C3)[C@@H]2c2ccc(CO)cc2)cc1`, the composite z-score was 1.16.
